Only some compounds are listed: those with a hit (about 15% of all), similar ones and a draw of the others.
RORg inh = qHTS for inhibitors of ROR gamma transcriptional activity | actives 5.4% (n = 310,000) | Nuclear receptor ROR-gamma (Mus musculus), P51450 | Drosophila S2 Gal4-RORgamma UAS-luciferase reporter, 20 h | Potency, µM (titrated, usually from 53.6 µM), for inactives: at the top dose activity change, negative = inhibition, hits mostly inhibitors | AID 2551, 2010; also: nearly all actives have a fitted effect of over 60% in size
Target sequence (P51450 whole entry, looked up, the tested form may be a part): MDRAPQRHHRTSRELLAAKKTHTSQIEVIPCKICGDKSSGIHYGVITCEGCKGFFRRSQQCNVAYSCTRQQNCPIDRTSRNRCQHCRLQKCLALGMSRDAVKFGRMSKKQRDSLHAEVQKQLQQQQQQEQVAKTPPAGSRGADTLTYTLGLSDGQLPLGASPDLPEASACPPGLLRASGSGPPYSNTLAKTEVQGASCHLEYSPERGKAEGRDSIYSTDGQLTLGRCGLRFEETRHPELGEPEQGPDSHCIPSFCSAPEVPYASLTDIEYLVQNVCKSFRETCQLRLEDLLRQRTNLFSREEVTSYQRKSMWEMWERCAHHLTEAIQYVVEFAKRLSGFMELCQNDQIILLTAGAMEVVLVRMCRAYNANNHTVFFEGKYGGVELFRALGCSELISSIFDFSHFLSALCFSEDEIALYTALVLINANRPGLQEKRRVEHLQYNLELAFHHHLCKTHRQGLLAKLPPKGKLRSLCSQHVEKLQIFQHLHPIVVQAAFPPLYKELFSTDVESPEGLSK
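Luminescence from a UAS-regulated Photinus luciferase reporter in stably transfected Drosophila Schneider cells is measured; decreased signal marks ROR gamma inhibition. Fusion expression is induced by 700 uM copper sulfate for 20 hr.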
ELG1 DNA repair = qHTS screen for small molecules that inhibit ELG1-dependent DNA repair in human embryonic kidney (HEK293T) cells expressing luciferase-tagged ELG1 | HEK293T ELG1-luciferase reporter, luminescence, 16 h; DNA damage induced by 5-fluorouridine | Potency, µM (doses to about 46.1 µM), without a hit: top-dose activity change, negative = inhibition, usual class: inhibitors | actives 2.3% (n = 330,000); also: nearly all actives have a fitted effect of over 55% in size
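Quantitative HTS, concentration-response format. 2,000 cells/well co-treated with 5-fluorouridine and compound, 16 hr in 5% CO2 at 37 °C; ONE-Glo luminescence read after 30 min.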
DT40 TDP1 no CPT = qHTS for Inhibitors of human tyrosyl-DNA phosphodiesterase 1 (TDP1): qHTS in cells in absence of CPT; DT40 Tdp1-/- hTDP1 cells, no CPT, ATP luminescence, 48 h; AID 686978, 2013; Potency, µM (titrated, usually from 46.2 µM), inactives show at the highest dose activity change, negative = growth inhibition, usual class: inhibitors; actives 15% (n = 420,000); also: nearly all actives have a fitted effect of over 55% in size
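No-CPT arm: Tdp1-/-;hTDP1 DT40 cells (400/well) plus compounds, incubated ≥48 hr at 37 °C. Readout CellTiter-Glo luminescence.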
Gal4-VP16 FLuc = VP16 counterscreen qHTS for inhibitors of ROR gamma transcriptional activity; Drosophila S2 Gal4-VP16 UAS-luciferase, luminescence, 20 h; Potency, µM (top dose mostly 53.6 µM), without a hit: at the top dose activity, negative = inhibition, usual class: inhibitors; actives 3.5% (n = 310,000); AID 2546, 2010;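 also: Gal4-VP16 expression switched on by copper sulfate through the metallothionein promoter; nearly all actives have a fitted effect of over 50% in size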
12-LOX inh = Primary qHTS assay for inhibitors of human arachidonate 12S-lipoxygenase (ALOX12): Round 2; Polyunsaturated fatty acid lipoxygenase ALOX12 (Homo sapiens), P18054; purified 12hLO, xylenol orange hydroperoxide absorbance; Potency, µM (doses to about 108 µM), without a hit: top-dose activity change, negative = inhibition, actives largely listed as inhibitors; actives 1.1% (n = 580,000)
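Hydroperoxide product was detected by ferrous iron/xylenol orange as the 573 to 405 nm absorbance ratio. Arachidonic acid at 40 uM (final) was turned over for 30 min at room temperature by 150 nM human 12hLO, pH 7.0 Hepes buffer, after 15 min compound preincubation.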
DT40 TDP1 CPT = qHTS for Inhibitors of human tyrosyl-DNA phosphodiesterase 1 (TDP1): qHTS in cells in presence of CPT. Potency, µM (titrated, usually from 46.2 µM), without a hit: top-dose activity change, negative = growth inhibition, usual class: inhibitors. AID 686979, 2013. actives 12% (n = 420,000). chicken DT40 Tdp1-/-;hTDP1 cells + 20 nM CPT, ATP luminescence, 48 h; also: nearly all actives have a fitted effect of over 55% in size
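Cell growth measured by CellTiter-Glo luminescence after a minimum 48 h, 37 C compound exposure with 20 nM CPT in Tdp1-knockout DT40 cells stably expressing hTDP1, seeded 400/well; qHTS titration format.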
* marks the source's active call; other numbers are inactive results; ? = inconclusive; . = no result given; [ ] = dose if it differs, or a comment. Calls follow the shape of the dose curve; as a rule, active = well fitted curve in the direction sought with a large enough effect; inconclusive = small, poorly fitted or top-dose-only effect, or another doubt; inactive = no such curve, though single readings can be large; an effect the other way counts as inactive or inconclusive. % is scaled to controls: 0 for no effect and ±100 for the full control effect; potency is read from the fitted curve at half-maximal effect.

SMILES	RORg inh	ELG1 DNA repair	DT40 TDP1 no CPT	Gal4-VP16 FLuc	12-LOX inh	DT40 TDP1 CPT
CCCn1nc(C(=O)NC2CCCC2)c2ccccc2c1=O	.	?	?	.	-7%	-15%
COc1ccccc1-c1cncnc1Nc1ccc(F)cc1	-4%	.	-11%	4%	?	7%
CN1C(=O)[C@@H]2C[C@@H](CN2C2CCC2)Oc2ccccc21	.	.	.	.	263%[176 µM]	.
CCN(CC(=O)Nc1ccccc1C(F)(F)F)C(=O)c1ccc2[nH]c3c(c2c1)CC(C)CC3 (centres undefined)	.	?	18µM*	.	0%	?
CCCn1c(SCC(=O)Nc2sc(C)c(C)c2C#N)nnc1C(C)C	30%	21µM*	-28%	-20%	-13%	-21%
Cc1csc(CNC(=O)c2sccc2C)n1	.	.	.	.	22%	.
CCOP(=O)(OCC)c1nc(Cc2ccc(Cl)cc2)oc1NCc1ccco1	.	.	.	.	-3%	.
c1cncc(CNc2nc(-c3cccnc3)nc3ccccc23)c1	3%	-7%	0%	-1%	?	?
Cc1cc(C)nc(NC(=S)Nc2cccc(F)c2)c1	1.8µM*	8%	-1%	7.1µM*	?	4%
CCn1nnnc1Sc1nc(C)nc2scc(-c3ccccc3)c12	.	.	8.9µM*	.	.	?
COc1ccccc1N1CCN(C(=O)c2ccc3nc[nH]c3c2)CC1	6%	-4%	1%	?	11%	13%
Cc1cc(C)[nH]n1	.	.	.	.	-16%	.
CCCN(CCC)CCCNC(=O)c1ccc2c(c1)N(CC)C(=O)c1ccccc1S2=O (centres undefined)	-13%	26%	-14%	-10%	-10%	-4%
O=C(Nc1ccncc1)c1ccc(SC(F)(F)F)cc1	.	.	.	.	-7%	.
CCCCCOc1ccc(C(=O)NCC2(c3ccccc3)CCOCC2)cc1	?	33%	?	-7%	-19%	?
O=C(NCCC1CCCCN1S(=O)(=O)c1cccs1)C(=O)Nc1ccc(F)cc1 (centres undefined)	.	-17%	?	.	-14%	?
COc1ccc([C@H]2C[C@H](O)[C@@H](n3cc(-c4ccc(F)cc4)nn3)CN2Cc2cccs2)cc1	.	.	5.2µM*	.	?	5.2µM*
NS(=O)(=O)c1ccc(N/N=C/c2ccsc2)c([N+](=O)[O-])c1	.	.	.	.	-8%	.
O=C(COc1cc2oc(=O)cc(-c3ccccc3)c2cc1Cl)NC1CC1	.	.	.	.	-4%	.
COc1ccccc1Nc1sc(C(=O)c2ccc(Br)cc2)c(N)c1C(N)=O	.	.	.	.	-34%	.
CCOC(=O)CN1C(=O)C(=O)c2cccc(C)c21	-4%	12%	?	3%	11%	?
CCNC(=O)NC(=O)C(C)OC(=O)CCCSc1nc2ccccc2s1 (centres undefined)	?	-1%	-28%	4.5µM*	-17%	-18%
COc1ccc(OCc2nc3c4cc(OC)c(OC)cc4nc(=S)n3[nH]2)cc1	0.4µM*	0%	6.5µM*	0.71µM*	-25%	6.5µM*
CCCC1O[C@@H]2C[C@H]3[C@@H]4CCC5=CC(=O)C=C[C@]5(C)[C@H]4[C@@H](O)C[C@]3(C)[C@]2(C(=O)CO)O1 (some centres undefined)	13µM*	7%	?	4%	-4%	-3%
c1ccc(O[C@H]2COCCN(c3nc4ccccc4s3)C2)cc1	.	.	.	.	4%[176 µM]	.
SMILES	RORg inh	ELG1 DNA repair	DT40 TDP1 no CPT	Gal4-VP16 FLuc	12-LOX inh	DT40 TDP1 CPT
COc1cccc(NS(=O)(=O)c2ccc3c(c2)[C@H]2C=CC[C@H]2[C@@H](c2ccccc2Cl)N3)c1	.	.	4.6µM*	.	?	8.2µM*
COc1ccc(C(=O)N2CCC3(CC2)CC(N(C(=O)c2ccccc2)C2CC2)CCO3)cn1 (centres undefined)	.	.	.	.	47%	.
NC(=S)N/N=C1\CCOc2ccc(F)cc21	5µM*	0%	16µM*	22µM*	?	?
CN(C)c1cccc(C(=O)N2CCN(C(=O)c3nnn4c3COC(c3ccc(Cl)cc3)C4)CC2)c1 (centres undefined)	.	.	.	.	42%	.
COc1ccc(NC(=O)c2oc3ccc(S(=O)(=O)N4CCC5(CC4)OCCO5)cc3c2C)cc1Cl	.	.	9.2µM*	.	-17%	8.2µM*
CCOc1ccc2c(c1)c(N=NC(=N)N)c(O)n2C	-5%	10%	-26%	1%	-10%	-27%
O=C(C1COc2ccccc2O1)N1CCN(c2nc3c(F)cccc3s2)CC1 (centres undefined)	.	.	23µM*	.	?	?
O=C(CCn1cnc2ccccc2c1=O)N1CCCC(Nc2ccccc2)C1 (centres undefined)	.	.	.	.	23%	.
COc1cc(C(=O)Nc2ccccn2)cc(OC)c1OC	-9%	5%	-8%	7%	0%	-1%
COc1ccc(-c2cc(-c3ccc(OC)cc3)nc(-c3ccc4c(c3)NC(=O)CO4)c2)cc1	-13%	?	?	3%	0%	?
Cc1ccc(C)c(NC(=O)Cn2c(=O)n(Cc3ccc4c(c3)OCO4)c(=O)c3ccc(C(=O)NC4CCCCC4)cc32)c1	.	.	?	.	0%	2.6µM*
Cc1ccccc1NC(=O)Cn1c(=O)n(Cc2ccc3c(c2)OCO3)c(=O)c2ccc(C(=O)NC3CCCCC3)cc21	.	.	7.3µM*	.	-16%	5.8µM*
Cc1noc(C)c1CSc1ncnc2sc3c(c12)CCCCC3	7.9µM*	6%	?	?	11%	-18%
CN(c1ccc(Cl)cc1)c1cc2c(c3c1ccn3C)C1CCC2C1 (centres undefined)	.	.	-19%	.	-11%	1%
O=C(C[C@H]1C[C@@H]2c3cc(NC(=O)c4ccc5c(c4)OCO5)ccc3O[C@@H]2[C@H](CO)O1)NCc1cc(F)ccc1F	.	.	26µM*	.	-28%	?
CC(C)C1C(=O)N(Cc2cn(CCC3OCCCO3)nn2)CCS(=O)(=O)N1Cc1ccc(-c2cccc(CO)c2)cc1 (centres undefined)	.	.	?	.	-29%	-24%
O=C(COC(=O)c1ccc(-c2ccccc2)s1)c1ccccc1	.	.	.	.	-2%	.
COc1ccc(Cl)cc1C(=O)N1CCN(Cc2cc(=O)n3ccsc3n2)CC1	.	.	.	.	9%	.
O=C(NC(=S)Nc1ccc(N2CCOCC2)cc1)c1ccc2c(c1)OCCO2	8.9µM*	?	23µM*	?	?	?
Cc1noc(C)c1CSc1ncnc2sc(C)c(C)c12	7%	19%	?	-4%	449%	-8%
Cc1ccc(NCC(=O)N=Nc2c(O)[nH]c3ccc([N+](=O)[O-])cc23)cc1	24%	?	23µM*	-17%	0%	?
O=C(CC(Nc1ccc(F)cc1)c1ccccc1)c1ccccc1 (centres undefined)	38%	?	-23%	?	0%	16%

Assay outcomes: PubChem, National Center for Advancing Translational Sciences (NCATS)
